Assay [1] can be described thus: Cell Viability - LYMP2-009 (AID 968). Note: nearly all actives have a fitted effect of over 55% in size. To be noted: LYMP2-009 lymphoblastoid cell viability; series mostly up to 92.2 µM.
The nature of assay [2]: Cell Viability - LYMP2-011 (AID 969). Note: nearly all actives have a fitted effect of over 60% in size. To be noted: LYMP2-011 lymphoblastoid cells viability; series mostly up to 92.2 µM. Put shortly:
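Cells seeded at 2500 per well rest 5 hr before compound addition, then incubate 24 hr at 37 C. CellTiter-Glo reagent is added for 30 min at room temperature before luminescence detection.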

The nature of assay [3]: Cell Viability - LYMP2-013 (AID 970). Note: nearly all actives have a fitted effect of over 55% in size. To be noted: LYMP2-013 lymphoblastoid cells viability; series mostly up to 92.2 µM. Put shortly:
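In complete culture medium, human lymphoblastoid cells were dosed for 24 hr at 37 C, with tetraoctylammonium bromide (6.4pM to 92 uM) as positive control. Viability reflects luciferase-based ATP signal; AC50 derived from concentration-response curves.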

Assay [4] can be described thus: Cell Viability - LYMP2-015 (AID 971). Note: nearly all actives have a fitted effect of over 55% in size. To be noted: LYMP2-015 lymphoblastoid cell viability; series mostly up to 92.2 µM. The method, boiled down:
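AC50 values reflect Hill-model fits of ATP-based luminescence (CellTiter-Glo) from a human lymphoblastoid line, 2500 cells/well, treated 24 hr at 37 C.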

Assay [5] in a line: Cell Viability - LYMP2-017 (AID 972). Note: nearly all actives have a fitted effect of over 55% in size. To be noted: LYMP2-017 lymphoblastoid cell viability; series mostly up to 92.2 µM. The method, boiled down:
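In this qHTS format, lymphoblastoid cells in complete medium receive test compound for a day at 37 C before ATP content is quantified by luciferase luminescence. Reported AC50 figures come from standard Hill-equation curve fitting.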

Assay [6] is described as follows: Cell Viability - LYMP2-019 (AID 973). Note: nearly all actives have a fitted effect of over 55% in size. Conditions: LYMP2-019 lymphoblastoid cell line viability; series mostly up to 92.2 µM. Put shortly: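 AC50 values come from Hill-equation modelling of qHTS concentration-response curves, where viability is measured as luciferase-based ATP luminescence in the lymphoblastoid line after 24 hr compound exposure in complete culture medium.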

Assay [7] is described as follows: Cell Viability - LYMP2-021 (AID 974). To be noted: LYMP2-021 lymphoblastoid cells viability; series mostly up to 92.2 µM. Put shortly:
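In qHTS format, compounds are tested against 2500 lymphoblastoid cells per well for 24 h; viable cell number is inferred from ATP-driven luciferase light, and Hill-equation fitting yields AC50 values.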

Assay [8] can be described thus: Cell Viability - LYMP2-025 (AID 976). To be noted: LYMP2-025 lymphoblastoid cell viability; series mostly up to 92.2 µM. The method, boiled down: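 Luminescent ATP readout after 24 hr treatment of a human lymphoblastoid line (LYMP2-025, 2500 cells/well, 37 C). Reagent developed 30 min at room temperature; AC50 fitted with the Hill equation.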
The nature of assay [9]: Cell Viability - LYMP2-002 (AID 977).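 Note: compound exposure lasted 24 h at 37 °C.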 To be noted: LYMP2-002 lymphoblastoid cell viability, qHTS; series mostly up to 92.2 µM. The method, boiled down:
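Human lymphoblastoid cells (2500/well) in complete medium were preincubated 5 hr at 37 C, then exposed to compounds for 24 hr at 37 C. Intracellular ATP was read by CellTiter-Glo luminescence; AC50 came from Hill-equation concentration-response fits.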

Assay [10] in a line: Cell Viability - LYMP2-006 (AID 978). Note: nearly all actives have a fitted effect of over 60% in size. Conditions: LYMP2-006 lymphoblastoid cell viability, qHTS; series mostly up to 92.2 µM. Put shortly:
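Concentration-dependent loss of intracellular ATP in a human lymphoblastoid line after 24 hr treatment at 37 C was measured by CellTiter-Glo luminescence, with AC50 values obtained from standard Hill-equation modelling.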
Background: qHTS replaces the single test concentration by a dilution series.

Results filed as inconclusive are left out. The source made the active and inactive calls. Calls come from the whole dose curve; as a rule, active = well fitted cell-killing curve with a large enough effect; inconclusive = small, poorly fitted or top-dose-only effect; inactive = flat fitted curve, though single readings scatter.
Potency is the fitted concentration of half-maximal effect.

Consider `O=C(O)C(Cl)Cl`, for which the Potency entry in [1], in assay [2], in assay [3], in [4], in [5] and in [6] was “inactive” each time. The Potency entry in assay [7], in assay [8], in assay [9] and in assay [10] was “inactive” each time.

With `C1CCC(NC2CCCCC2)CC1`, the Potency result in assay [1], in [2], in assay [3], in assay [4], in assay [5] and in assay [6] was “inactive” throughout. Besides, the Potency result in assay [7], in assay [8], in [9] and in [10] was “inactive” in each case.

Consider `COc1ccc(C(c2ccc(OC)cc2)C(Cl)(Cl)Cl)cc1`, for which the Potency entry in [1], in assay [2], in assay [3], in assay [4], in [5] and in [6] was “inactive” in each case. In addition, the Potency result in assay [7], in assay [8], in [9] and in [10] was “inactive” each time.

`O=[N+]([O-])c1c(Cl)c(Cl)cc(Cl)c1Cl`: the Potency entry in [1], in assay [2], in assay [3], in assay [4], in [5] and in assay [6] was “inactive” throughout. Also, the Potency entry in assay [7], in assay [8], in assay [9] and in [10] was “inactive” in each case.

For `CCCCOC(=O)c1ccccc1C(=O)OCc1ccccc1`, the Potency entry in [1], in assay [2], in [3], in assay [4], in assay [5] and in assay [6] was “inactive” in each case. The Potency result in assay [7], in assay [8], in [9] and in [10] was “inactive” each time.

`Nc1ccc(Sc2ccc(N)cc2)cc1`: the Potency result in assay [1], in [2], in [3], in [4], in assay [5] and in [6] was “inactive” throughout. The Potency entry in assay [7], in [8], in assay [9] and in assay [10] was “inactive” each time.

`O=S(=O)(c1ccc(Cl)cc1)c1ccc(Cl)cc1`: the Potency entry in assay [1], in assay [2], in assay [3], in assay [4], in assay [5] and in [6] was “inactive” each time. Moreover, the Potency result in [7], in assay [8], in assay [9] and in assay [10] was “inactive” throughout.

As for `Cc1cc(O)ccc1Cl`, the Potency result in [1], in [2], in assay [3], in assay [4], in assay [5] and in [6] was “inactive” throughout. The Potency result in assay [7], in assay [8], in [9] and in assay [10] was “inactive” throughout.

On to `O=[N+]([O-])c1cc([N+](=O)[O-])c2ccccc2c1`, for which the Potency entry in assay [1], in [2], in assay [3], in assay [4], in assay [5] and in assay [6] was “inactive” each time. Also, the Potency result in [7], in assay [8], in assay [9] and in [10] was “inactive” in each case.

Regarding `CC(C)(O)C(=O)Nc1ccc([N+](=O)[O-])c(C(F)(F)F)c1`, the Potency result in assay [1], in assay [2], in assay [3], in [4], in [5] and in assay [6] was “inactive” throughout. The Potency result in assay [7], in assay [8], in [9] and in [10] was “inactive” throughout.

Consider `CCCCC(CC)COC(=O)c1ccccc1C(=O)OCC(CC)CCCC` (centres undefined), for which the Potency result in assay [1], in assay [2], in assay [3], in assay [4], in assay [5] and in assay [6] was “inactive” in each case. The Potency entry in assay [7], in [8], in assay [9] and in assay [10] was “inactive” each time.

With `CCCCCCCCc1ccc(O)cc1`, the Potency result in [1], in assay [2], in assay [3], in assay [4], in assay [5] and in assay [6] was “inactive” throughout. Besides, the Potency result in [7], in assay [8], in assay [9] and in assay [10] was “inactive” throughout.

Turning to `CN(C)NC(=O)CCC(=O)O`, the Potency entry in assay [1], in assay [2], in [3], in assay [4], in assay [5] and in assay [6] was “inactive” in each case. Also, the Potency entry in [7], in [8], in assay [9] and in assay [10] was “inactive” each time.

Consider `O=[N+]([O-])c1c2ccccc2cc2ccccc12`, for which the Potency entry in [1], in assay [2], in [3], in [4], in [5] and in assay [6] was “inactive” throughout. The Potency result in assay [7], in [8], in assay [9] and in assay [10] was “inactive” in each case.

As to `Nc1ccc(Cl)cc1N`, the Potency result in [1], in assay [2], in assay [3], in [5], in assay [6] and in assay [7] was “inactive” in each case. The Potency result in assay [8], in [9] and in assay [10] was “inactive” each time.

Regarding `Nc1ccc(Cl)cc1`, the Potency entry in assay [1], in assay [2], in assay [3], in assay [4], in assay [5] and in assay [6] was “inactive” each time. Also, the Potency entry in assay [7], in assay [8], in assay [9] and in assay [10] was “inactive” throughout.

Turning to `CC(=O)[O][Hg][c]1ccccc1`, the Potency in assay [1] is 501 nM (active); in [2], 1000 nM (active); in assay [3], 631 nM (active); in assay [4] it was 631 nM (active); in assay [5] it was 631 nM (active); in assay [6] it was 794 nM (active). Moreover, the Potency in assay [7] is 794 nM (active); in assay [8], 1260 nM (active); in assay [9], 1580 nM (active); in assay [10], 1580 nM (active).

With `Nc1ccc([N+](=O)[O-])cc1`, the Potency result in [1], in assay [2], in assay [3], in [4], in [5] and in assay [6] was “inactive” in each case. Besides, the Potency entry in assay [7], in assay [8], in [9] and in assay [10] was “inactive” in each case.

For the molecule `C=CC(=O)NCNC(=O)C=C`, the Potency result in assay [1], in assay [2], in assay [3], in assay [4], in assay [5] and in assay [6] was “inactive” in each case. The Potency result in assay [7], in assay [8], in [9] and in assay [10] was “inactive” throughout.

`CCOP(=O)(NC(C)C)Oc1ccc(SC)c(C)c1` (centres undefined): the Potency entry in assay [1], in [2], in [3], in [4], in assay [5] and in assay [6] was “inactive” each time. Also, the Potency entry in assay [7], in assay [8], in assay [9] and in assay [10] was “inactive” each time.

In the case of `COC(C)(C)CCCC(C)C/C=C/C(C)=C/C(=O)OC(C)C` (centres undefined), the Potency entry in assay [1], in [2], in assay [3], in assay [4], in assay [5] and in assay [6] was “inactive” throughout. Further, the Potency entry in assay [7], in assay [8], in assay [9] and in [10] was “inactive” throughout.

As to `O=C(O)COc1ccccc1`, the Potency result in assay [1], in [2], in assay [3], in [4], in assay [5] and in assay [6] was “inactive” each time. Also, the Potency result in assay [7], in [8], in assay [9] and in assay [10] was “inactive” throughout.

In the case of `CCOCCOC(C)=O`, the Potency result in assay [1], in assay [2], in [3], in [4], in assay [5] and in assay [6] was “inactive” in each case. Further, the Potency entry in assay [7], in [8], in [9] and in assay [10] was “inactive” in each case.

Regarding `c1cc2ccc3cccc4ccc(c1)c2c34`, the Potency entry in [1], in assay [2], in [3], in assay [4], in assay [5] and in [6] was “inactive” each time. Besides, the Potency result in [7], in [8], in assay [9] and in assay [10] was “inactive” throughout.

As for `CN(C)[C@@H]1C(=O)C(C(N)=O)=C(O)[C@@]2(O)C(=O)C3=C(O)c4c(O)cccc4[C@@](C)(O)[C@H]3[C@H](O)[C@@H]12`, the Potency result in assay [1], in [2], in assay [3], in [4], in [5] and in [6] was “inactive” throughout. Moreover, the Potency result in assay [7], in assay [8], in [9] and in assay [10] was “inactive” in each case.

Take `OCCCBr`: the Potency entry in assay [1], in [2], in assay [3], in assay [4], in assay [5] and in assay [6] was “inactive” throughout. In addition, the Potency entry in [7], in [8], in [9] and in assay [10] was “inactive” each time.
